Records with an inconclusive call do not appear. Active and inactive are the calls of the source. Unless noted, calls follow the shape of the dose curve; as a rule, active = well fitted curve in the direction sought with a large enough effect in the repeat runs; inconclusive = weak or mixed curves; inactive = no such curve, though single readings can be large; an effect the other way counts as inactive or inconclusive.
Assays:
[1] = qHTS assay to identify small molecule agonists of the NFkB signaling pathway (AID 1159509; active = well fitted curve in the direction sought with a large enough effect in the signal ratio in the repeat runs, not every such curve was filed as active; the % refers to the signal ratio; also: series mostly up to about 61 µM)
Summary of the method: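 Beta-lactamase reporter assay run in quantitative high-throughput format on an NF-kB-responsive ME-180 line, with 5 hr compound treatment and a FRET-based blue/green fluorescence readout.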

[2] = qHTS assay to identify small molecule agonists of the NFkB signaling pathway - cell viability counter screen (AID 1159515; calls by dose curve; also: series mostly up to about 61 µM; nearly all actives have a fitted effect of over 55% in size)
Summary of the method: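 Plate 2,000 NFkB-bla ME-180 cells/well; incubate overnight. Add compounds, 5 hr at 37 C. Add FRET substrate, 1.5 hr RT. Add CellTiter-Glo, 30 min RT; read luminescence.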

[3] = qHTS assay to identify small molecule agonists of the endoplasmic reticulum stress response signaling pathway (AID 1159516; active = well fitted activation curve with a large enough effect in the signal ratio in the repeat runs, not every such curve was filed as active; the % refers to the signal ratio)
Summary of the method: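 Beta-lactamase expression from the ER stress response element in HeLa reporter cells is quantified with the LiveBLAzer B/G FRET substrate, read at 405 nm excitation after 2 hr at room temperature, following 5 hr compound treatment at 37 C.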

[4] = qHTS assay to identify small molecule agonists of the endoplasmic reticulum stress response signaling pathway - cell viability counter screen (AID 1159517; calls by dose curve; also: series mostly up to about 61 µM; nearly all actives have a fitted effect of over 50% in size)
Summary of the method: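 Steps: seed 1,500 ESRE-bla HeLa cells per well; incubate overnight at 37 C, 5% CO2; add compounds in DMSO for 5 hr; run FRET substrate 2 hr RT; add CellTiter-Glo, wait 30 min, read luminescence.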

[5] = qHTS assay to identify small molecule antagonists of the retinoid-related orphan receptor gamma (ROR-gamma) signaling pathway - cell viability counter screen (AID 1159520); also: nearly all actives have a fitted effect of over 50% in size
Summary of the method: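 Tet-on ROR gamma CHO cells were given compounds for 2 hr, then doxycycline hyclate at 1 uM final, and incubated 16 hr at 37 C. Viability was measured as ATP content by CellTiter-Glo luminescence.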

[6] = molecular target: Nuclear receptor ROR-gamma (Homo sapiens) (UniProt P51449); assay: qHTS assay to identify small molecule antagonists of the retinoid-related orphan receptor gamma (ROR-gamma) signaling pathway (AID 1159521; also: nearly all actives have a fitted effect of over 50% in size; also: potency is read from the fitted curve at half-maximal effect)
Summary of the method: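 Readout: ONE-Glo luciferase luminescence, 30 min at room temperature. System: Tet-on RORγ CHO, RORE-LUC. Sequence: compound 2 h, doxycycline 1 uM final, 16 h at 37 C.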

[7] = qHTS assay to identify small molecule agonists of the AP-1 signaling pathway - cell viability counter screen (AID 1159525; calls by dose curve; also: nearly all actives have a fitted effect of over 55% in size)
Summary of the method: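 Same-well cytotoxicity counter screen of the Tox21 10K library in ME-180 cells. The readout is ATP-dependent luminescence after 5 h compound treatment. Data are normalised to DMSO and tetra n-octyl ammonium bromide controls.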

[8] = qHTS assay to identify small molecule agonists of the AP-1 signaling pathway (AID 1159526; calls by dose curve)
[9] = qHTS assay to identify small molecule agonists of the RXR signaling pathway - cell viability counter screen (AID 1159529); also: series mostly up to about 77 µM; nearly all actives have a fitted effect of over 50% in size
Summary of the method: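 Tox21 10K compounds were tested for cytotoxicity against GeneBLAzer RXR-alpha HEK 293T cells grown in 2% charcoal-stripped FBS. Exposure lasted 16 hr at 37 C, 5% CO2; viability read by CellTiter-Glo luminescence.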

[10] = qHTS assay to identify small molecule antagonists of the retinoid acid receptor (RAR) signaling pathway - cell viability counter screen (AID 1159551); also: nearly all actives have a fitted effect of over 35% in size
Summary of the method: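 Viability of C3RL4 cells is quantified from ATP by luminescence after 6 h treatment at 37 C with compounds and 1 uM retinol.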

[11] = qHTS assay to identify small molecule agonists of the vitamin D receptor (VDR) signaling pathway - cell viability counter screen (AID 743224)
Summary of the method: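 In parallel with the bla FRET readout, cytotoxicity toward VDR-bla cells after 16 h compound exposure was assessed by CellTiter-Glo, with luminescence recorded after a 30 min room-temperature incubation.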

[12] = qHTS assay to identify small molecule antagonists of the vitamin D receptor (VDR) signaling pathway - cell viability counter screen (AID 743225); also: nearly all actives have a fitted effect of over 50% in size
Summary of the method: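 Cytotoxicity toward the VDR-bla HEK 293T line was scored by ATP-based CellTiter-Glo luminescence, read in the wells already used for the beta-lactamase readout after 16 h compound treatment under 3 nM 1-alpha,25-dihydroxyvitamin D3 stimulation.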

[13] = qHTS assay to identify small molecule antagonists of the retinoic acid receptor (RAR) signaling pathway (AID 1159552; also: nearly all actives have a fitted effect of over 50% in size)
Summary of the method: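 Overnight-plated C3RL4 reporter cells get compound, then retinol to 1 uM final; plates sit 6 hr at 37 C, 5% CO2. A luciferase reagent is added and light output recorded after 30 min at room temperature.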

[14] = qHTS assay to identify small molecule agonists of the retinoic acid receptor (RAR) signaling pathway (AID 1159553); also: potency is read from the fitted curve at half-maximal effect
Summary of the method: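 Compounds dissolved in DMSO were pinned onto C3RL4 cells seeded the previous day, and plates were held 6 hr at 37 C. RARE-driven luciferase output was then read by luminescence.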

[15] = molecular target: Retinoic acid receptor RXR-alpha (Homo sapiens) (UniProt P19793); assay: qHTS assay to identify small molecule agonists of the RXR signaling pathway (AID 1159527; calls by dose curve; also: nearly all actives have a fitted effect of over 35% in size)
Retinoic acid receptor RXR-alpha (Homo sapiens), sequence (P19793 whole entry, looked up): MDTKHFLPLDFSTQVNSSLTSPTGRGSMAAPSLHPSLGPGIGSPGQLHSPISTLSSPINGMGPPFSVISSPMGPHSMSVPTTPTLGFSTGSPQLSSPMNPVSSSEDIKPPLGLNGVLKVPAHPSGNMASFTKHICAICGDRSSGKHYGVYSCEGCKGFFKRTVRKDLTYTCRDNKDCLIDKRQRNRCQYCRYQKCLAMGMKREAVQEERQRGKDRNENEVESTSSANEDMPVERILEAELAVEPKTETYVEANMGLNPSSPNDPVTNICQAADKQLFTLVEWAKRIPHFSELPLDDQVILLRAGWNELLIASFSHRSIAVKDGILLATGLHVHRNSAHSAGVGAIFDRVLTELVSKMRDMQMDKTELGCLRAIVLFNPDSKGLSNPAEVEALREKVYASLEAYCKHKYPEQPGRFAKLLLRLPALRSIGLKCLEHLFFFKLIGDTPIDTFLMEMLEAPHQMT
Summary of the method: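 Reporter activation is measured as beta-lactamase activity via FRET substrate cleavage (emission 460/530 nm) in HEK 293T cells expressing an RXR-alpha-driven bla construct, following 16 hr compound exposure at 37 C.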

Measured: Potency

C[C@]1(O)CC[C@H]2[C@@H]3CCC4=CC(=O)CC[C@]4(C)[C@@]3(F)[C@@H](O)C[C@@]21C
not listed: [11] | [12] | [13] | [14] | [15]
inactive: all other assays above

COc1cc2c(cc1OC)[C@@]13CCN4CC5=CCO[C@H]6CC(=O)N2[C@H]1[C@H]6[C@H]5C[C@H]43
not listed: [15]
inactive: all other assays above

O=c1oc2ccccc2c(O)c1C1CCCc2ccccc21 (configuration not stated)
active: [6] 48.6 µM
not listed: [12] | [15]
inactive: all other assays above

CCCCOC(=O)c1ccccc1N
not listed: [9] | [11] | [14]
inactive: all other assays above

CC1(C)COP(Oc2ccccc2)OC1
not listed: [15]
inactive: all other assays above

C(CCOCC1CO1)COCC1CO1 (configuration not stated)
not listed: [9]
inactive: all other assays above

N#CCNCC#N
not listed: [11] | [12] | [13] | [14] | [15]
inactive: all other assays above

CS(=O)(=O)c1cc(C(F)(F)F)ccc1C(=O)c1cnoc1C1CC1
not listed: [12] | [15]
inactive: all other assays above

CN1C(=S)CN=C(c2ccccc2)c2cc(Cl)ccc21
not listed: [15]
inactive: all other assays above

CC1(C)CON(Cc2ccccc2Cl)C1=O
active: [14] 68.6 µM
not listed: [11] | [12] | [15]
inactive: all other assays above

CC(COc1ccc(Oc2ccccc2)cc1)Oc1ccccn1 (configuration not stated)
active: [14] 13.7 µM
not listed: [12] | [15]
inactive: all other assays above

C[C@]12CC[C@H]3[C@@H](CCC4=CC(=O)CC[C@@]43C)[C@@H]1CC[C@@H]2C(=O)O
not listed: [15]
inactive: all other assays above

CNC(=O)Oc1ccc(N(C)C)c(C)c1
not listed: [15]
inactive: all other assays above

CC(C)(C)OC(=O)c1ncn2c1[C@@H]1CCCN1C(=O)c1c(Br)cccc1-2
not listed: [15]
inactive: all other assays above

CCCCOC(=O)c1ccccc1C(=O)O
not listed: [15]
inactive: all other assays above

O=[N+]([O-])c1cccc2c([N+](=O)[O-])cccc12
not listed: [13] | [15]
inactive: all other assays above

ClC(Cl)(Cl)C(Cl)(Cl)Cl
not listed: [12] | [13] | [14] | [15]
inactive: all other assays above

NC(=O)c1cc([N+](=O)[O-])cc([N+](=O)[O-])c1
not listed: [12] | [13] | [14] | [15]
inactive: all other assays above

CC(C)CC#N
not listed: [11] | [15]
inactive: all other assays above

COP(N)(=S)Oc1ccccc1C(=O)OC(C)C (configuration not stated)
not listed: [12] | [13] | [14] | [15]
inactive: all other assays above

C=C(C)[C@@H]1CC=C(C=O)CC1
not listed: [14] | [15]
inactive: all other assays above

From PubChem BioAssay (Tox21)
